Lassa entry inh = inhibitors of Lassa virus binding or cell entry; Lassa virus pseudotype entry inhibition, cell reporter; 300,000 compounds, 1.2% hits; AID 540256; Potency, µM (doses to about 37.9 µM), usual class: inhibitors; calls by dose curve; tested in HEK293 cells; also: nearly all actives have a fitted effect of over 50% in size
Pf growth 48h = inhibits P. falciparum growth in the first generation, 48 h; P. falciparum luciferase growth in erythrocytes, 48 h; Potency, µM (doses to about 28.7 µM), usual class: inhibitors; 310,000 compounds, 5.9% hits; AID 504832
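Cell-based growth assay: transgenic P. falciparum expressing firefly luciferase, cultured in red cells within RPMI 1640 containing 0.5% w/v Albumax, 24 mM bicarbonate and gentamycin. A drop in luciferase activity indicates inhibition.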
Pf growth 96h = P. falciparum growth inhibition at 96 hour, primary screen for plastid delayed-death inhibitors | Potency, µM (doses to about 28.7 µM), hits mostly inhibitors | 320,000 compounds, 6.9% hits | AID 504834 | P. falciparum luciferase reporter growth, 96 h
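P. falciparum expressing integrated firefly luciferase grown in erythrocytes (2% hematocrit, 0.05% parasitemia final) with compounds for 96 hours at 37 C, 5% CO2. Growth inhibition read as loss of luminescence after adding luciferase detection reagent.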
Cycloheximide cs = counter-screen for Shiga toxin inhibitors: cycloheximide protein synthesis inhibition; cell reporter, cycloheximide protein synthesis inhibition counterscreen; max response, %; 300,000 compounds, 12% hits; AID 2314; in the data active = max response mostly above about 13%, no sharp cut-off; inactive = mostly below about 14%; also: read at 38.3 µM for the half of the compounds with a filed dose
Shiga toxin inh = inhibitors of Shiga toxin in Vero cells; AID 2315; Vero cells, Shiga toxin protein synthesis inhibition reporter; 290,000 compounds, 9.2% hits; inhibition, % at 38.7 µM; in the data active = inhibition mostly above about 28%, no sharp cut-off; inactive = mostly below about 43%
Marburg entry inh = Marburg virus entry inhibition | Marburg virus pseudotyped entry inhibition, cell reporter | Potency, µM (titrated, usually from 37.8 µM), most hits filed as inhibitors | 300,000 compounds, 1.8% hits | AID 540276; calls by dose curve; tested in HEK293 cells
Large screens that a line does not name were inactive. An excerpt weighted towards active compounds, which were near 19% of everything screened. Unless noted, calls follow the shape of the dose curve; as a rule, active = well fitted inhibition curve with a large enough effect; inconclusive = small, poorly fitted or top-dose-only effect, or another doubt; inactive = no such curve, though single readings can be large or run the other way.

CCOc1ccccc1NC(=O)Cn1c(=O)n(CCCC(=O)NCc2ccc(C)cc2)c(=O)c2ccccc21	none (no result: Pf growth 48h, Pf growth 96h, Cycloheximide cs, Shiga toxin inh)
COc1ccccc1-c1ccc(SCc2ccccc2)nn1	Pf growth 96h inconclusive, Cycloheximide cs 37.9, Shiga toxin inh 76.5, Marburg entry inh inconclusive
Cc1ccc(-n2nc(C(=O)Nc3ccc(F)cc3F)c3c4ccccc4n(C)c3c2=O)cc1	Lassa entry inh inconclusive (no result: Pf growth 48h, Pf growth 96h, Cycloheximide cs, Shiga toxin inh)
CCc1c(C)c(C#N)c2nc3ccccc3n2c1NCC1CCCO1 (stereo unspecified)	Pf growth 48h 1.7µM (no result: Pf growth 96h)
C=CCn1c(SCc2cc(=O)n3ccsc3n2)nc2ccccc2c1=O	none (no result: Lassa entry inh, Marburg entry inh)
O=C(Nc1cccnc1)c1cc(-c2ccccc2O)on1	Cycloheximide cs 48, Shiga toxin inh 77 (no result: Lassa entry inh, Marburg entry inh)
CN1CCC(N(C)S(=O)(=O)c2ccc(NC(=O)COc3ccc(Cl)cc3)cc2)CC1	Pf growth 48h 8.28µM, Pf growth 96h 4.15µM (no result: Lassa entry inh, Cycloheximide cs, Shiga toxin inh, Marburg entry inh)
COC(=O)Nc1ccc(S(=O)(=O)N2c3ccccc3CCC2C)cc1 (stereo unspecified)	Pf growth 48h 15µM
Cc1cccc(NC(=O)Cc2coc3ccc4ccccc4c23)n1	Lassa entry inh inconclusive, Pf growth 48h inconclusive, Marburg entry inh 6.5µM (no result: Pf growth 96h)
COCCN(CC1CCCN(C2Cc3ccccc3C2)C1)C(=O)c1ccc(C(C)=O)cc1 (stereo unspecified)	Pf growth 48h inconclusive, Marburg entry inh inconclusive
N#Cc1c(N2CCCCC2)nc(N2CCCCC2)c2c1CCN(Cc1ccccc1)C2	Lassa entry inh inconclusive, Pf growth 48h 3.7µM, Marburg entry inh inconclusive
O=[N+]([O-])c1ccc(-c2cn3c(n2)CCC3)cc1	Cycloheximide cs 57.0, Shiga toxin inh 104.2 (no result: Lassa entry inh, Marburg entry inh)
COc1cccc(OCC(=O)O/N=C(\N)c2ccncc2)c1	Pf growth 96h inconclusive, Cycloheximide cs 28, Shiga toxin inh 59
Cn1c(CNC(=O)c2cccs2)nnc1SCC(=O)Nc1ccc(Cl)cc1	Pf growth 48h 12µM, Pf growth 96h inconclusive, Marburg entry inh inconclusive
O=C(Nc1ccc(Cl)cc1)c1cc2nc(-c3ccc4c(c3)OCO4)cc(C(F)(F)F)n2n1	none (no result: Pf growth 48h, Pf growth 96h, Cycloheximide cs, Shiga toxin inh)
CC(c1ccccc1)C(CC(=O)O)C(=O)Nc1ccc(Cl)c(Cl)c1 (stereo unspecified)	Pf growth 96h inconclusive (no result: Shiga toxin inh)
CC(C)NS(=O)(=O)c1ccc(CCC(=O)Nc2ccc3c(c2)OCCO3)cc1	Pf growth 48h 4.7µM, Pf growth 96h inconclusive, Marburg entry inh inconclusive
Cc1ccc(S(=O)(=O)SC/C=C/CSS(=O)(=O)c2ccc(C)cc2)cc1	none (no result: Pf growth 48h, Pf growth 96h, Cycloheximide cs, Shiga toxin inh)
Cc1cc(C)c2c(CN3CCCCC3C)cc(=O)oc2c1 (stereo unspecified)	none
O=C(CC1C(=O)NCCN1C(=S)Nc1ccccc1)Nc1ccc(F)cc1 (stereo unspecified)	none
C#CCn1c(=NC(=O)c2ccco2)sc2cccc(Cl)c21	Cycloheximide cs 13
COc1ccc(CNC(=O)NC2CCCCC2)cc1	Cycloheximide cs 25.9, Shiga toxin inh 32.7
COc1ccc(C(=O)Nc2ccc(NC(=O)c3cccc(OC)c3)cn2)cc1	Pf growth 48h inconclusive, Marburg entry inh inconclusive
O=C(Nc1cccc(NC(=O)c2ccco2)c1)c1cccc(Br)c1	Lassa entry inh inconclusive, Shiga toxin inh 86
C/C(CC(C)C)=N/Nc1ccc([N+](=O)[O-])cc1[N+](=O)[O-]	none (no result: Lassa entry inh, Marburg entry inh)
COc1ccc(C(=O)N2N=C(c3cccc(NS(C)(=O)=O)c3)CC2c2cccs2)cc1 (stereo unspecified)	Lassa entry inh inconclusive, Pf growth 48h inconclusive
Oc1ccc(N2CCN(C(c3ccccn3)c3nnnn3C3CCCC3)CC2)cc1 (stereo unspecified)	Pf growth 48h 10µM
CCOC(=O)c1c(NC(=O)COc2ccccc2)sc2c1CC(C)(C)NC2(C)C	Pf growth 48h inconclusive, Marburg entry inh inconclusive (no result: Lassa entry inh)
Cc1ccccc1OCC(=O)N1CCc2ccccc2C1	none (no result: Lassa entry inh, Marburg entry inh)
COc1ccc(CCNCC(=O)Nc2ccc(C)c(Br)c2)cc1OC	Marburg entry inh inconclusive
C/C(=N\OCc1ccc(C#N)cc1)c1ccccc1	Cycloheximide cs 42, Shiga toxin inh 70 (no result: Lassa entry inh, Marburg entry inh)
C=CCn1c(=O)c2ccc(C(=O)NCc3ccccc3)cc2n(Cc2ccc(C)cc2)c1=O	Pf growth 96h 2.3µM
CN1CCN(C(=O)/C=C\c2ccc(Cl)cc2)CC1	Lassa entry inh inconclusive, Marburg entry inh inconclusive
CCCn1c(SCC(=O)NCCc2ccccc2)nnc1C(C)C	none
Cc1ccc(C(=O)Oc2ccc(/C=C3\C(=N)N4N=C(N5CCOCC5)SC4=NC3=O)cc2)cc1	Pf growth 96h inconclusive, Cycloheximide cs 26, Shiga toxin inh 59 (no result: Lassa entry inh, Marburg entry inh)
Cc1ccc(C(C(=O)NC2CCCCC2)N(C(=O)CCCC(=O)Nc2ccccn2)c2ccc3c(c2)OCCO3)cc1 (stereo unspecified)	Pf growth 48h inconclusive, Pf growth 96h inconclusive, Cycloheximide cs 10.6
CC(=O)N1CCCc2cc(S(=O)(=O)N3CCC(C)CC3)ccc21	Pf growth 96h inconclusive, Marburg entry inh inconclusive
Cc1ccc(-c2nnc(SCc3cccc(C#N)c3)o2)cc1	Marburg entry inh inconclusive (no result: Pf growth 48h, Pf growth 96h, Cycloheximide cs, Shiga toxin inh)
O=C(O)c1cc(-c2ccco2)nc2ccccc12	none (no result: Lassa entry inh, Marburg entry inh)
CCC1CSC(Nc2ccc(C(=O)/C=C/c3ccc(Oc4ccccc4)cc3)cc2)=N1 (stereo unspecified)	Lassa entry inh inconclusive, Pf growth 48h 10.4µM, Pf growth 96h 6.57µM, Cycloheximide cs 47.1, Shiga toxin inh 30.3, Marburg entry inh inconclusive
CCCC(C(=O)Nc1ccc(C)c(S(=O)(=O)N2CCOCC2)c1)c1ccccc1 (stereo unspecified)	Lassa entry inh inconclusive, Pf growth 48h 10µM, Pf growth 96h inconclusive, Marburg entry inh inconclusive (no result: Cycloheximide cs, Shiga toxin inh)
O=C(c1ccc([N+](=O)[O-])cc1Cl)N1CCN(c2ccccn2)CC1	none (no result: Lassa entry inh, Marburg entry inh)
CCOC(=O)C1=C(Cn2cnc3ccccc32)NC(=O)NC1c1ccc(Cl)cc1 (stereo unspecified)	Pf growth 96h 5.9µM (no result: Pf growth 48h)
Cc1c(C(=O)Nc2ccc(OC(F)(F)F)cc2)sc2nc3n(c(=O)c12)CCC3	Marburg entry inh inconclusive
COc1cccc(NC(=O)Cn2c(CCC(=O)O)ccc2-c2ccc(Cl)cc2)c1	Pf growth 96h inconclusive
CC1CCC(NC(=O)C2COc3ccccc3O2)CC1 (stereo unspecified)	none (no result: Cycloheximide cs, Shiga toxin inh)
CC(=C1C(=O)c2ccccc2C1=O)N1CCN(c2ccc(F)cc2)CC1	Cycloheximide cs 14, Shiga toxin inh 33 (no result: Lassa entry inh, Marburg entry inh)
COc1ccc(CN2CCN(CCc3ccccc3)C(CCO)C2)cc1Cn1cncn1 (stereo unspecified)	Pf growth 48h 5.22µM, Pf growth 96h inconclusive, Marburg entry inh inconclusive
CCc1ccc(NC(=O)CCc2ccc(C)o2)cc1	Cycloheximide cs 37 (no result: Lassa entry inh, Shiga toxin inh, Marburg entry inh)
CCN1C(=NCCc2c[nH]c3ccccc23)N[C@@H](c2ccccc2)C(C(=O)OC)=C1C	Pf growth 48h 13.1µM, Marburg entry inh inconclusive (no result: Lassa entry inh)
O=C(C(Cc1ccccc1)N1C(=O)c2ccccc2C1=O)N1CCc2ccccc21 (stereo unspecified)	Lassa entry inh inconclusive, Pf growth 48h 15µM, Pf growth 96h inconclusive, Marburg entry inh inconclusive
CCCCCCN(C(=O)CCCCCN1C(=O)NC(c2ccc(-c3ccccc3)cc2)C(C(=O)OCc2ccccc2)=C1C)C(C(=O)NCCCC)c1ccc(O)cc1 (stereo unspecified)	Lassa entry inh inconclusive, Pf growth 48h inconclusive, Pf growth 96h 2.1µM, Marburg entry inh inconclusive
CCC(CC)C(=O)Nc1c2c(nn1-c1ccc(OC)cc1)CS(=O)C2 (stereo unspecified)	Pf growth 96h 0.0329µM (no result: Pf growth 48h)
NC1=NC(c2ccc(Cl)cc2)N(c2ccc(S(N)(=O)=O)cc2)C(N)=N1 (stereo unspecified)	Pf growth 48h inconclusive, Pf growth 96h 9.3µM (no result: Lassa entry inh, Marburg entry inh)
COc1ccc(/C=C2/SC(=S)N(CCCC(=O)Nc3ccc(O)cc3)C2=O)cc1OC	Pf growth 96h 12µM (no result: Lassa entry inh, Marburg entry inh)
CS(=O)(=O)N1CCN(c2ccccc2NC(=S)NC(=O)c2ccccc2[N+](=O)[O-])CC1	Pf growth 48h inconclusive, Pf growth 96h inconclusive
